{"source": "PubChem BioAssay (NCATS)", "note": "Values joined by “and” are separate entries in the source; they are usually repeats but may differ in a detail not shown here. Identical values can stand only once. Active and inactive are the calls of the source.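 Rule for the calls, unless noted: active = compounds whose dose series gives a full or clear partial fitted curve of increased nuclear translocation; inconclusive = weak partial curve or effect only at the top dose; inactive = no dose-dependent translocation response.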 Potency is the fitted concentration of half-maximal effect.", "data": [{"biological_target": "Glucocorticoid receptor (Homo sapiens) (UniProt P04150)", "sequence (P04150 whole entry, looked up, the tested form may be a part)": "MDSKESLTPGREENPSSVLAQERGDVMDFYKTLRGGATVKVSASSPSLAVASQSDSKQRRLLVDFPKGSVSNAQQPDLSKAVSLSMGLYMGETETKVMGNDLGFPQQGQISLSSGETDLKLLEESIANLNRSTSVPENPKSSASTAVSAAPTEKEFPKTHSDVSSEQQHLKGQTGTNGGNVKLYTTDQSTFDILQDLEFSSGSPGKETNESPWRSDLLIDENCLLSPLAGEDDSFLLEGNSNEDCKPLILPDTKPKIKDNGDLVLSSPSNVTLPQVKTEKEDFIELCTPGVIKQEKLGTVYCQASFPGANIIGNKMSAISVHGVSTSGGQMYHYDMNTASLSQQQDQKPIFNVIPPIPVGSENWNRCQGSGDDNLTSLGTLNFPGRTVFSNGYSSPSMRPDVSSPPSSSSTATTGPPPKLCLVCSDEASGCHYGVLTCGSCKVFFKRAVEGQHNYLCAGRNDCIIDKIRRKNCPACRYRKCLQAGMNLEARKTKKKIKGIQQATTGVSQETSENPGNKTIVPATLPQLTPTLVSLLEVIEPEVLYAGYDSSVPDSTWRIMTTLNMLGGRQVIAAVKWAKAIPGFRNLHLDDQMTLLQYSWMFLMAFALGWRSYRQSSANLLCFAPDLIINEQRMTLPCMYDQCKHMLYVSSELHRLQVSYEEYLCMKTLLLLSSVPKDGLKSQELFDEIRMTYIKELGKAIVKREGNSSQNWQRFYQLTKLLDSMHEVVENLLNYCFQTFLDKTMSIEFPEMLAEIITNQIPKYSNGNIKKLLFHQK", "test": "GR-GFP Redistribution (AID 450)", "conditions": "U2OS GR-GFP nuclear translocation, laser cytometry, 2 h", "values": [{"smiles": "CC(=O)N[C@@H](CS)C(=O)O", "Potency": "> 20.6 µM (inactive)"}, {"smiles": "O=C(O)c1cc(-c2ccccc2)nc2ccccc12", "Potency": "> 20.6 µM (inactive)"}, {"smiles": "CC[C@]1(O)C[C@@H]2CN(CCc3c([nH]c4ccccc34)[C@@](C(=O)OC)(c3cc4c(cc3OC)N(C)[C@H]3[C@@](O)(C(=O)OC)[C@H](OC(C)=O)[C@]5(CC)C=CCN6CC[C@]43[C@@H]65)C2)C1", "Potency": "> 20.6 µM (inactive)"}, {"smiles": "O=c1cc(-c2ccc(O)cc2)oc2cc(O)cc(O)c12", "Potency": "> 46 µM (inactive) and > 20.6 µM (inactive)"}, {"smiles": "CC1(C)CCC2=C(O1)c1ccccc1C(=O)C2=O", "Potency": "> 46 µM (inactive)"}, {"smiles": "CS(=O)c1ccc(-c2nc(-c3ccc(F)cc3)c(-c3ccncc3)[nH]2)cc1", "note": "(configuration not stated)", "Potency": "> 46 µM (inactive)"}, {"smiles": "O=c1cc(-c2ccccc2)oc2cc(O)cc(O)c12", "Potency": "> 20.6 µM (inactive)"}, {"smiles": "CC(C)(C)c1ccc(C(O)CCCN2CCC(C(O)(c3ccccc3)c3ccccc3)CC2)cc1", "note": "(configuration not stated)", "Potency": "> 20.6 µM (inactive)"}, {"smiles": "Nc1ncnc2c1ncn2[C@@H]1O[C@@H](CO)[C@H](O)[C@H]1O", "Potency": "> 20.6 µM (inactive)"}, {"smiles": "CC(C(=O)O)c1ccc(-c2ccccc2)c(F)c1", "note": "(configuration not stated)", "Potency": "> 20.6 µM (inactive)"}, {"smiles": "O=c1cc(-c2ccccc2)oc2cc(O)c(O)c(O)c12", "Potency": "> 46 µM (inactive)"}, {"smiles": "CCCCCCCCCCCC1=C(O)C(=O)C=C(O)C1=O", "Potency": "> 46 µM (inactive)"}, {"smiles": "O=c1c(O)c(-c2ccc(O)cc2)oc2cc(O)cc(O)c12", "Potency": "> 20.6 µM (inactive) and > 46 µM (inactive)"}, {"smiles": "COc1cccc(-c2cc(=O)c3ccccc3o2)c1N", "Potency": "> 46 µM (inactive)"}, {"smiles": "O=C1C[C@@H](c2ccc(O)cc2)Oc2cc(O)cc(O)c21", "Potency": "> 20.6 µM (inactive) and > 46 µM (inactive)"}, {"smiles": "COc1ccc2c3c1OC1C[C@@H](O)C=C[C@@]31CCN(C)C2", "note": "(some centres not stated)", "Potency": "> 20.6 µM (inactive)"}, {"smiles": "CC(C)NCC(O)COc1cccc2[nH]ccc12", "note": "(configuration not stated)", "Potency": "> 20.6 µM (inactive)"}, {"smiles": "CC(C)[C@H](CO)Nc1nc(Nc2ccc(C(=O)O)c(Cl)c2)c2ncn(C(C)C)c2n1", "Potency": "> 46 µM (inactive)"}, {"smiles": "COc1ccc(-c2coc3cc(O)ccc3c2=O)cc1", "Potency": "> 46 µM (inactive)"}]}, {"biological_target": "Glucocorticoid receptor (Homo sapiens) (UniProt P04150)", "test": "GR-EFC Redistribution (AID 451; calls by dose curve)", "conditions": "CHO-K1 GR-EFC translocation, beta-gal luminescence, 2 h", "how_it_was_run": "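CHO-K1 cells stably expressing nuclear-localized β-gal enzyme acceptor and GR fused C-terminally to the enzyme donor fragment; ligand-driven nuclear translocation restores β-gal by complementation. Compounds titrated up to 46 uM final, 2 h at 37 °C; luminescence read.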", "values": [{"smiles": "O=c1cc(-c2ccc(O)cc2)oc2cc(O)cc(O)c12", "Potency": "> 46 µM (inactive) and > 20.6 µM (inactive)"}, {"smiles": "CC1(C)CCC2=C(O1)c1ccccc1C(=O)C2=O", "Potency": "> 46 µM (inactive)"}, {"smiles": "CS(=O)c1ccc(-c2nc(-c3ccc(F)cc3)c(-c3ccncc3)[nH]2)cc1", "note": "(configuration not stated)", "Potency": "> 46 µM (inactive)"}, {"smiles": "O=c1cc(-c2ccccc2)oc2cc(O)cc(O)c12", "Potency": "> 20.6 µM (inactive)"}, {"smiles": "Nc1ncnc2c1ncn2[C@@H]1O[C@@H](CO)[C@H](O)[C@H]1O", "Potency": "> 20.6 µM (inactive)"}, {"smiles": "O=c1cc(-c2ccccc2)oc2cc(O)c(O)c(O)c12", "Potency": "> 46 µM (inactive)"}, {"smiles": "CCCCCCCCCCCC1=C(O)C(=O)C=C(O)C1=O", "Potency": "> 46 µM (inactive)"}, {"smiles": "O=c1c(O)c(-c2ccc(O)cc2)oc2cc(O)cc(O)c12", "Potency": "> 20.6 µM (inactive) and > 46 µM (inactive)"}, {"smiles": "COc1cccc(-c2cc(=O)c3ccccc3o2)c1N", "Potency": "> 46 µM (inactive)"}, {"smiles": "O=C1C[C@@H](c2ccc(O)cc2)Oc2cc(O)cc(O)c21", "Potency": "> 20.6 µM (inactive) and > 46 µM (inactive)"}, {"smiles": "COc1ccc2c3c1OC1C[C@@H](O)C=C[C@@]31CCN(C)C2", "note": "(some centres not stated)", "Potency": "> 20.6 µM (inactive)"}, {"smiles": "CC(C)[C@H](CO)Nc1nc(Nc2ccc(C(=O)O)c(Cl)c2)c2ncn(C(C)C)c2n1", "Potency": "> 46 µM (inactive)"}, {"smiles": "COc1ccc(-c2coc3cc(O)ccc3c2=O)cc1", "Potency": "> 46 µM (inactive)"}]}]}
